For some assays here: Results with a measured potency or affinity are listed apart.
Tests used:
Parameters in all cases: scale not given: direction of the effect not stated beside the values
[1] = target: Protein translocase subunit SecA (Escherichia coli (strain K12)) (UniProt P10408); test: Assay to Identify E. coli SecA ATPase Inhibitors; assay type: functional; conditions: 30 µM
[2] = target: T1, Ubiquitin-activating enzyme e1, putative (Leishmania donovani (strain BPK282A1)) (UniProt E9BSI1); test: Leishmania donovani Ubiquitin Activating Enzyme (LdE1); assay type: functional; conditions: 30 µM
T1 sequence (whole entry): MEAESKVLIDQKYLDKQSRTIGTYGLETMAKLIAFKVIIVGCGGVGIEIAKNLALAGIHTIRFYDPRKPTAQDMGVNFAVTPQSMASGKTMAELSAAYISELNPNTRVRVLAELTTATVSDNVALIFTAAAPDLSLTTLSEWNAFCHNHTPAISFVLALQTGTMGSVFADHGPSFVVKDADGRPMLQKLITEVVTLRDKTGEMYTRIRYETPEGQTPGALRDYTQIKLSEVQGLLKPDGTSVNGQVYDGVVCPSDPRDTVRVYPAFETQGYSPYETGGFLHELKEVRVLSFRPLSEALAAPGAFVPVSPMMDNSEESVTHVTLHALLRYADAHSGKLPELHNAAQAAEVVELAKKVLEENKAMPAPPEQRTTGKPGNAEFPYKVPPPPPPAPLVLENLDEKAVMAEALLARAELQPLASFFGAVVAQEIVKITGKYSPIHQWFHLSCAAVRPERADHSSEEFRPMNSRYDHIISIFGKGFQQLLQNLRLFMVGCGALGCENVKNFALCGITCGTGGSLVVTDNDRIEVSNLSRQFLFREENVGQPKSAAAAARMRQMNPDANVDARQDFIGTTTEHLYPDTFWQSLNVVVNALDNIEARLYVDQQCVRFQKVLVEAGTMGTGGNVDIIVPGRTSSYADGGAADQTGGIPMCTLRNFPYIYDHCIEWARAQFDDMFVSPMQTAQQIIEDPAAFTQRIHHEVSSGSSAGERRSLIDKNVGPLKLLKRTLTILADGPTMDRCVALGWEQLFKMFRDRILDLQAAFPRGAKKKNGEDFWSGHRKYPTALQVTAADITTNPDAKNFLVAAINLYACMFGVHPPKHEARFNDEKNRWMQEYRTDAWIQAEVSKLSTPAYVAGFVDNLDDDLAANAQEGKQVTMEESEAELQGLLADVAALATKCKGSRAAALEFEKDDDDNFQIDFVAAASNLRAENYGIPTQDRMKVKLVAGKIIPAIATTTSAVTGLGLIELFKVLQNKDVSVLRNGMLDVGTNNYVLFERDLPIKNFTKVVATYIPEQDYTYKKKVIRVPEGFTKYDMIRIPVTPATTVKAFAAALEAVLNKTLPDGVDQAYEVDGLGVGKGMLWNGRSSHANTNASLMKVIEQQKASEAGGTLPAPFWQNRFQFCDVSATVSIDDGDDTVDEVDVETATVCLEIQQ

[3] = target: AMP-activated protein kinase, AMPK (Homo sapiens) (UniProt P54646+O43741+P54619+Q9UGJ0+Q9Y478+Q13131+Q9UGI9); test: AMP-dependent Kinase enzyme assay. An in vitro enzyme assay that detects ADP turnover that is directly proportional to AMPK activity. This uses naive AMPK that is activated during the assay with MK-8722; assay type: functional; conditions: 30 µM
[4] = target: Sialic acid-binding Ig-like lectin 9 (Homo sapiens) (UniProt Q9Y336); test: Hs-Siglec9 ALPHAscreen SOP 20170721; conditions: 10 µM
Sequence of Sialic acid-binding Ig-like lectin 9 (Homo sapiens) (Q9Y336 whole entry): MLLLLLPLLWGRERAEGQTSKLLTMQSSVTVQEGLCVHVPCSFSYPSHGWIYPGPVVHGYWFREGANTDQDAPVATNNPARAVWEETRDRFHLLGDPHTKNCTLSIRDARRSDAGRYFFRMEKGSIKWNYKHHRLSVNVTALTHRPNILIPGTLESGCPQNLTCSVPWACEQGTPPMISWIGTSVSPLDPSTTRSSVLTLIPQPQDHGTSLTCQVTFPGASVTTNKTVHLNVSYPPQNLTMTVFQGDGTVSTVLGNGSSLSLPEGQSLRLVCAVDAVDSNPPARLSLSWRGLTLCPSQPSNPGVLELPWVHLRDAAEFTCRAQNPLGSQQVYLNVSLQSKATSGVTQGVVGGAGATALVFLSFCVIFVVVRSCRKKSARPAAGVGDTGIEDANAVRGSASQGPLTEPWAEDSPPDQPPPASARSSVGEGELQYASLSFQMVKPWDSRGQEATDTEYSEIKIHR

[5] = system: Trypanosoma cruzi; test: Trypanosoma cruzi phosphomannomutase and mannose-1-phosphate guanylyltransferase assay; assay type: functional; conditions: 10 µM
[6] = target: T2, Arginase-2, mitochondrial (Homo sapiens) (UniProt P78540); test: in vitro enzyme assay to detect the production of urea directly proportional to the activity of Arginase II; assay type: functional; conditions: 33.3 µM; note: in the data most compounds retested in dose-response had high values
T2 sequence (whole entry): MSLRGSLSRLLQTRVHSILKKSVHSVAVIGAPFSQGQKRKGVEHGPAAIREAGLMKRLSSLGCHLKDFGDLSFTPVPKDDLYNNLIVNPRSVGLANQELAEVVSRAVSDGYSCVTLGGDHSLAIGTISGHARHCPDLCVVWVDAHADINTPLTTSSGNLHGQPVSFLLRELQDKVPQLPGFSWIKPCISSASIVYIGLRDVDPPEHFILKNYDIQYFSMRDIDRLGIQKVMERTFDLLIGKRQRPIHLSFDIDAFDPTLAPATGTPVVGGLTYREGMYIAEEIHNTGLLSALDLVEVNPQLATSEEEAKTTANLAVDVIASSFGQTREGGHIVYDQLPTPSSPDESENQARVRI

[7] = target: T3, Proteasome subunit beta (Trypanosoma cruzi) (UniProt O96673); test: Trypanosoma cruzi proteasome chymotrypsin-like activity (TcProtChymo) assay.; note: in the data most compounds retested in dose-response had high values; assay type: functional; conditions: 9.37 µM
T3 sequence (whole entry): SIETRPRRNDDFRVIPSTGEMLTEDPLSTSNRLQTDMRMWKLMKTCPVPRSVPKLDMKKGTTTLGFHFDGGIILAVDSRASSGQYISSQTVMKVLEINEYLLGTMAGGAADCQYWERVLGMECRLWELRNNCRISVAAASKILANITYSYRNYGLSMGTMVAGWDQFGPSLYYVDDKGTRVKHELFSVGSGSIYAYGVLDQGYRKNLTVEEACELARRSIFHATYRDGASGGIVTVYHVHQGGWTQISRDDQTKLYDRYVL

[8] = species on record: Homo sapiens; test: To identify inhibition of the IFN signalling (Jak-Stat) pathway via expression of an eGFP reporter gene under the control of an IFN-stimulated response element (ISRE) containing MxA promoter.; assay type: functional; conditions: 30 µM
[9] = target: T4, Tyrosyl-tRNA synthetase, putative (Trypanosoma cruzi (strain CL Brener)) (UniProt Q4DSP6); test: Trypanosoma cruzi tyrosyl tRNA synthetase (TcYRS) _High Tyrosine SOP; assay type: functional; conditions: 30 µM; note: in the data most compounds retested in dose-response had high values
T4 sequence (whole entry): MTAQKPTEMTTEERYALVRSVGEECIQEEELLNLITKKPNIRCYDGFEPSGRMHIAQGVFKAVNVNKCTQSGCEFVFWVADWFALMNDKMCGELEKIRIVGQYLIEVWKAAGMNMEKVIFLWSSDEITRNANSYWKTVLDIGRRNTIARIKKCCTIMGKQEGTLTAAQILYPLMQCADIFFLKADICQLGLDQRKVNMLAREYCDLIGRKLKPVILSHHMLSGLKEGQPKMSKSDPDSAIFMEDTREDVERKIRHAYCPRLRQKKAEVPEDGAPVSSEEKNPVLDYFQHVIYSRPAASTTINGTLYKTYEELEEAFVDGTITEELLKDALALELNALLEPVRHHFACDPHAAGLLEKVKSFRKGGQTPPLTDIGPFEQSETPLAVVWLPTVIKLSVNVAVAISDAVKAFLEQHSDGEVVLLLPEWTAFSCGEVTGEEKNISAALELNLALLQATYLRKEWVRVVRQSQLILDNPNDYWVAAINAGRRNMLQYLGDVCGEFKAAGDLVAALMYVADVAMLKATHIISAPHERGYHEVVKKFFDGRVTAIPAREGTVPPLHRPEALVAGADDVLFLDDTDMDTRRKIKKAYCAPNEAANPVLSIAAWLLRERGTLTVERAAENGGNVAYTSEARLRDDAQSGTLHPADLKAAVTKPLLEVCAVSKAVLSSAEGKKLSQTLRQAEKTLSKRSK

[10] = target: T4, Tyrosyl-tRNA synthetase, putative (Trypanosoma cruzi (strain CL Brener)); test: Trypanosoma cruzi tyrosyl tRNA synthetase (TcYRS) SOP; assay type: functional; conditions: 30 µM
[11] = target: Chromo domain-containing protein 1 (Saccharomyces cerevisiae (strain ATCC 204508 / S288c) (Baker's yeast)) (UniProt P32657); test: ScCHD-1 Enzyme Inhibition Assay; assay type: functional; conditions: 30 µM; note: in the data most compounds retested in dose-response had high values
Sequence of Chromo domain-containing protein 1 (Saccharomyces cerevisiae (strain ATCC 204508 / S288c) (Baker's yeast)) (P32657 whole entry, the tested form may be a part): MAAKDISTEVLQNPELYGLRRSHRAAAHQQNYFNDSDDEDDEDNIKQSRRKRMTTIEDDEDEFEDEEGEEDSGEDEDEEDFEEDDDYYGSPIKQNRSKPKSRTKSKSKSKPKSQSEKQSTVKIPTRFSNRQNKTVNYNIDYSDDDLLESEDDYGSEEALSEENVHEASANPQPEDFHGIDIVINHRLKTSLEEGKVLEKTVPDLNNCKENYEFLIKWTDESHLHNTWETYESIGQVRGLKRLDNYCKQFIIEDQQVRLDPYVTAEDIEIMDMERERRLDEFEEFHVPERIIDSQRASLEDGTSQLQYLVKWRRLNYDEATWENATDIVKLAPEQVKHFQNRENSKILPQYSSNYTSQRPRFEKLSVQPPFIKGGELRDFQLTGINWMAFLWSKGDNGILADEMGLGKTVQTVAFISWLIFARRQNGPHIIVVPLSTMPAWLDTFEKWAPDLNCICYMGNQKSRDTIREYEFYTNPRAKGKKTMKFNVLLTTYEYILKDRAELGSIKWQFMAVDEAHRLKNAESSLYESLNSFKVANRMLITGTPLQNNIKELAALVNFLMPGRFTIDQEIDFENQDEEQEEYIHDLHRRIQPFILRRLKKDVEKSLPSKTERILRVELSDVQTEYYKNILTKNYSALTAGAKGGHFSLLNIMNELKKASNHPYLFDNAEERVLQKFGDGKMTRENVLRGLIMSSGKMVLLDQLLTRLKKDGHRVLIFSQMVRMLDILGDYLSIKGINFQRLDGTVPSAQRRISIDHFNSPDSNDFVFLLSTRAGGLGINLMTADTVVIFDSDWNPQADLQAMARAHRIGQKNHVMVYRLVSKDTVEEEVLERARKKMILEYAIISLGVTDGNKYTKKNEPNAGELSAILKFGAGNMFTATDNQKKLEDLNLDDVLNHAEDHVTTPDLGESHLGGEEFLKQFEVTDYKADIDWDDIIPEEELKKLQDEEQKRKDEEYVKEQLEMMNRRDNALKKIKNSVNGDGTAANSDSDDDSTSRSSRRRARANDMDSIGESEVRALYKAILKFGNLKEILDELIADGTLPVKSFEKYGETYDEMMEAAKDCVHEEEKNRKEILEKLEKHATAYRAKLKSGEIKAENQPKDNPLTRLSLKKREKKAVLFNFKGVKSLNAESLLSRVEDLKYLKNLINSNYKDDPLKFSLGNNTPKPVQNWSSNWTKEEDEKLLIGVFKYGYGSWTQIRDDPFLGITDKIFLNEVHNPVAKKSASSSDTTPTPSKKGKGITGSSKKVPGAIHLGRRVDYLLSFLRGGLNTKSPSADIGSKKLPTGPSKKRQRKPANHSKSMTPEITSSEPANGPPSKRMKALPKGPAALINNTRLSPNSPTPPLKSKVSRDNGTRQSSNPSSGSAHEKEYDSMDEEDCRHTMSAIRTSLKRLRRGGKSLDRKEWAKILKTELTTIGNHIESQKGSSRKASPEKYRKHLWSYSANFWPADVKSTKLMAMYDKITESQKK

Sequence of Protein translocase subunit SecA (Escherichia coli (strain K12)) (P10408 whole entry): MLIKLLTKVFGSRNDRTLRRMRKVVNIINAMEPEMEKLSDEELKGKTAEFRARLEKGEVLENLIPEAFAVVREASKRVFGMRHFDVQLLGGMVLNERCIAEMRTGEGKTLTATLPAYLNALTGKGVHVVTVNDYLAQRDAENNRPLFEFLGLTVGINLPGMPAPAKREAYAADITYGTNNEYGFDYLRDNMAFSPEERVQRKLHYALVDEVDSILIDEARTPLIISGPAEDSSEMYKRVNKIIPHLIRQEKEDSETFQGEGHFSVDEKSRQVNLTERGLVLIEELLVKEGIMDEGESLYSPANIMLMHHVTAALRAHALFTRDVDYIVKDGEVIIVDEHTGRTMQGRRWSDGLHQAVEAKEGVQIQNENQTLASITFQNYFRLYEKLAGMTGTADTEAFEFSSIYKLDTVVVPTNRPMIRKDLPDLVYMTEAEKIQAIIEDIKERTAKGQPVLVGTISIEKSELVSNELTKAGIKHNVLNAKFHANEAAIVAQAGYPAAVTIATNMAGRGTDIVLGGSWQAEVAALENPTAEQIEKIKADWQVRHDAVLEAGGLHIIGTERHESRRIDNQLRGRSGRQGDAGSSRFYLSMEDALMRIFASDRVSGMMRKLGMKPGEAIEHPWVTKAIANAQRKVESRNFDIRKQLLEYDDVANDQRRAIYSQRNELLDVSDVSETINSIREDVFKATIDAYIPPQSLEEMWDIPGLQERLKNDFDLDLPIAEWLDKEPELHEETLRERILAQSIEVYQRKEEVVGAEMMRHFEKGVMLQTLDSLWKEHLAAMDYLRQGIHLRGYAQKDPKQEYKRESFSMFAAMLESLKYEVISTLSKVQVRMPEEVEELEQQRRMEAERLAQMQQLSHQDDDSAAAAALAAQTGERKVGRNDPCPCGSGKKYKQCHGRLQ

| SMILES | Percent Effect [1] | Percent Effect [2] | Percent Effect [3] | Percent Effect [4] | Percent Effect [5] | Percent Effect [6] | Percent Effect [7] | Percent Effect [8] | Percent Effect [9] | Percent Effect [10] | Percent Effect [11] |
| --- | --- | --- | --- | --- | --- | --- | --- | --- | --- | --- | --- |
| COCCn1cc2c(n1)C(CNCc1ccc(F)cc1)OCC2 (configuration not stated) | -5.93% | 8.11% | -0.136% | -5.65% | -0.195% | 5.42% | 16.8% | -4.69% | 11.9% | 11% | -6.25% |
| OC[C@H]1CC[C@]2(CC1)CN(Cc1ccccc1F)Cc1ccccc1O2 | -4.99% | 4.05% | 15.1% | 6.64% | 4.15% | 2.55% | 12.6% | 41.4% | 3.23% | 14.3% | -0.993% |
| O=C(CCNC(=O)c1ccoc1)Nc1c(F)cccc1F | 0.646% | 18.2% | -4.32% | 5.34% | -2.84% | 4.42% | 18.8% | 14% | 6.67% | 21.2% | -3.32% |
| CC(C)c1cc(NC(=O)c2ccc(NC3CC3)nc2)[nH]n1 | -5.31% | 13% | 111% | 10.4% | 8.24% | -6.05% | 11.5% | -1.61% | 7.77% | 24.4% | -8.09% |
| Cc1nc(C)n(C2CCCN(C(=O)c3ccccc3C)C2)n1 (configuration not stated) | -0.244% | 18.2% | -0.257% | -8.82% | -0.881% | 7.37% | 12.5% | 12.5% | 7.62% | 11.8% | -10% |
| c1ccc2sc(CN3CCOC(Cn4cncn4)C3)nc2c1 (configuration not stated) | -1.57% | -8.11% | -9.39% | -1.81% | -6.51% | 0.401% | -4.68% | 42.5% | 1.48% | -6.17% | 4.42% |
| CSc1ncccc1C(=O)N1C[C@H]2CC[C@@H]1CN(c1ncccn1)C2 | -4.71% | 7.79% | 4.3% | 12.7% | 1.87% | -31.7% | 6.82% | -0.196% | 7.53% | 11.1% | -5.74% |
| Fc1cccc(-n2ccc(CN3CCCCC3Cn3cncn3)n2)c1 (configuration not stated) | -3.79% | -7.59% | 0.842% | 2.62% | -2.74% | -1.14% | -2.21% | 17% | -2.46% | -8.86% | 2.75% |
| Cc1ncc(CN(C)C2CCCN(Cc3noc(C4CC4)n3)C2)s1 (configuration not stated) | -3.21% | 5.26% | -3.55% | 4.27% | 7.52% | -0.766% | 8.02% | 14.3% | 2.45% | 12.2% | -9.03% |
| CCn1c(CN(C)C)nnc1C1CCN(Cc2cccc(OC)c2)CC1 | 2.78% | 10.4% | -4.93% | 7.22% | -3.64% | -12.4% | 16% | 10.6% | 4.3% | 11.1% | 0.325% |
| COc1ccc(C(=O)N2CCCC(C)C2)cc1F (configuration not stated) | -4.09% | 24.3% | -19.3% | -3.4% | 2.17% | -15.6% | 16.2% | 18.6% | 4.43% | 18.5% | -9.54% |
| COc1cc2cc(C(=O)O)n(C)c2cc1OC | -4.26% | -4% | 7.45% | 10.6% | -0.982% | -10% | 9.61% | -15.2% | 4.23% | 0% | -6.18% |
| CC(C)COCc1cncc2c1CCN(Cc1cnn(C)c1)C2 | -5.06% | 7.79% | 2.31% | 5.43% | -0.688% | -29% | 4.16% | -12.6% | 7.53% | 11.1% | 133% |
| CN(CCCNC(=O)N1CCCC1c1ccsc1)c1ccccn1 (configuration not stated) | -0.565% | 28.6% | -13.6% | -0.894% | 1.5% | 3.92% | 12.5% | 25.5% | 9.71% | 19.5% | -10.5% |
| Cn1cc(C[C@H]2[C@@H](O)CCN2C(=O)C2CC=CC2)cn1 | -1.02% | 7.79% | 8.48% | -3.96% | 0.69% | 12.3% | 17.8% | 26.4% | 1.06% | 14.1% | -9.76% |
| CCN1CCC(NC(=O)CN2CCCCC2Cn2cc(C)cn2)CC1 (configuration not stated) | 3.6% | 21.5% | 4.67% | -0.101% | -4.21% | -11.4% | 15.3% | 14.9% | 1.04% | -22.8% | -23.6% |
| Cc1ncnc2c1CCN(Cc1cccs1)CC2 | -2.76% | 8% | 10% | -1.57% | -6.18% | -55.7% | -1.2% | 10.4% | 8.33% | 7.5% | -6.96% |
| CCc1nc(CNC(=O)Nc2ccc(C(=O)NC)cc2C)cs1 | -5.84% | 16% | -2.78% | 18.6% | 8.28% | 6.25% | 4.88% | 11.9% | 4.92% | 11.1% | -7.82% |
| c1cc2c(cc1C1CCCN1Cc1nnnn1C1CC1)OCCO2 (configuration not stated) | -3.24% | 6.94% | -13.5% | 29.5% | 6.32% | -5.74% | 4.39% | -5.04% | 5.26% | 15.4% | -4.08% |
| Cn1c(CN2CCOCC2)nnc1C1CCN(C(=O)C2CCCC2)CC1 | 0.739% | 13.5% | 1.53% | 14.3% | 3.09% | 0.476% | 20.9% | 2.19% | 5.82% | 19.5% | -4.58% |
| O=C1CC(c2cccs2)c2snc(C(=O)O)c2N1 (configuration not stated) | -2.26% | 4.17% | -2.53% | 8.18% | 4.76% | 3.09% | 2.63% | 1.26% | 2.1% | 5.13% | -3.46% |
| CNS(=O)(=O)Cc1ccc(CNC(=O)c2cccc(C)n2)cc1 | -2.39% | 23.4% | 0.0556% | 2.86% | 4.12% | -3.92% | 5.57% | 15.5% | 11.7% | 21.9% | -7.52% |

Reference: ChEMBL document CHEMBL3988442, “University of Dundee, Small-Polar-MMV Screening Library” (2021)
